Source: PubChem BioAssay AID449762 (Southern Research Specialized Biocontainment Screening …, 2010)
The campaign covered roughly 330,000 compounds. About 1,900 (0.58%) were called active. Another 4% or so got no clear call; they are omitted. Not all results are given here. Potency and affinity values are given separately. Unmarked numbers belong to inactive results. No stated cut-off is given here; in the data, inconclusive means inhibition above about 70% without an active follow-up result; inactive means below that.

Assay: M. tuberculosis growth inhibition, HTS (AID 449762);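 further: bacterial growth assessed after seven days of incubation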
Settings: M. tuberculosis H37Rv growth inhibition, 7H9 media; at 25 µM; stronger effect = higher value

Row | SMILES | inhibition
1 | O=C(CN1C(=O)c2ccccc2S1(=O)=O)NC1CC2CCC1C2 (centres undefined) | -4.11%
2 | CN1CCN(c2ccc(NC(=O)CN3CCOCC3)cc2F)CC1 | -4.73%
3 | C=CCNC(=S)NC(=O)c1csc([N+](=O)[O-])c1 | 18.2%
4 | CC(C)CNC(=S)NC(=O)c1ccc([N+](=O)[O-])cc1 | 11.6%
5 | CCn1c(SCC(=O)N/N=C/c2ccccc2OCC(=O)O)nnc1-c1ccc(OC)cc1 | 1.34%
6 | Oc1ccc(CNc2ccccc2)c2cccnc12 | -3.76%
7 | OCc1ccc(O)c2ncccc12 | 52.4%
8 | Cc1ccccc1NCc1ccc(O)c2ncccc12 | 2.36%
9 | Oc1ccc(CNc2ccc(F)cc2)c2cccnc12 | -1.78%
10 | Cc1cccc(NCc2ccc(O)c3ncccc23)c1 | 14.1%
11 | Oc1ccc(CN2CCCc3ccccc32)c2cccnc12 | -5.25%
12 | Oc1ccc(CN2CCN(Cc3ccccc3)CC2)c2cccnc12 | 14.4%
13 | Cc1cccnc1NCc1ccc(O)c2ncccc12 | 51.8%
14 | COc1ccc(S(=O)(=O)N(Cc2ccc(OC)c(OC)c2)Cc2ccco2)cc1 | 12.4%
15 | O=C1NNC(=O)C1c1ccccc1 | 0.86%
16 | COc1cccc(C2[C@H](C)C3(CCN2C)OCCO3)c1 (some centres undefined) | 1.26%
17 | C=CCN(C(=O)c1csnn1)C(C(=O)NCc1ccccc1)c1ccccc1F (centres undefined) | 5.11%
18 | COc1ccc(NC(=S)N2CCC(c3ccccc3)C2)cc1 (centres undefined) | 0.04%
19 | CCCC(=O)OCC(=O)Nc1ccc([N+](=O)[O-])cc1C#N | 0.66%
20 | O=C1CCc2cc(S(=O)(=O)NCCc3ccccc3)cc3c2N1CC3 | -3.75%
21 | CN1CCN(CC(O)COc2ccc(C(=O)O)cc2)CC1 (centres undefined) | 4%
22 | COc1ccc(C=O)cc1CN1CCCN(Cc2ccccc2F)S1(=O)=O | 9.36%
23 | C=CCc1cc(C)ccc1OCCOCCC(C(=O)OCC)C(=O)OCC | -7.06%
24 | C=CCc1cc(OC)ccc1OCCOCCC(C(=O)OCC)C(=O)OCC | -13%
25 | O=C(NN=C1CCCC1)c1[nH]c2ccc(Br)cc2c1-c1ccccc1 | 62%

Row | SMILES | inhibition
26 | Cc1ccc2[nH]c(C(=O)O)c(-c3ccccc3)c2c1 | 6.59%
27 | CCOC(=O)Cn1cnc2c(nnn2-c2ccc(C)cc2)c1=O | -14.9%
28 | CCC(NC(=O)c1cc(COc2c(F)cccc2F)on1)c1ccncc1 (centres undefined) | -2.33%
29 | CC(CN1C(C)CCCC1C)OC(=O)c1cccc(F)c1 (centres undefined) | 3.14%
30 | CC(C)C1CC(CCN)(Cc2ccccc2)CCO1 (centres undefined) | 1.79%
31 | COc1ccc2cc(C#N)c(N3CCOCC3)nc2c1 | 3.82%
32 | COc1ccc2cc(C#N)c(N3CCN(C(=O)c4ccccc4C)CC3)nc2c1 | 11.1%
33 | O=S(=O)(CCN1CCSCC1)c1ccc(Cl)cc1 | -12.2%
34 | CSCCC(NC(=O)COc1ccccc1)C(=O)N1CCN(C(C)=O)CC1 (centres undefined) | 4.67%
35 | Cc1nc2ccccn2c1C(=O)N/N=C/c1ccccc1 | -1.76%
36 | Cc1ccc(NC(=O)c2c(C)nc3ccccn23)cc1C | -2.44%
37 | CCOC(=O)N1CCN(C(=O)COC(=O)Cc2ccc(OC)cc2)CC1 | -5.2%
38 | CC(C)CNC(=O)c1cccc(NC(=O)Cc2ccc(Cl)cc2)c1 | -1.92%
39 | CCc1nc(C)cn1S(=O)(=O)c1cc(F)ccc1OC | 0.63%
40 | Fc1ccc(Nc2cccc3nccnc23)cc1 | 7.88%
41 | Cc1ccc(OS(=O)Nc2cccc3nccnc23)cc1 (centres undefined) | 49%
42 | CNC(=S)NNC(=O)c1cc(-c2cccnc2)nc2ccccc12 | -1.9%
43 | COc1ccc(NC(=O)COC(=O)CCc2ccc(S(=O)(=O)N3CCOCC3)cc2)c(OC)c1 | -0.81%
44 | Cc1[nH]n(-c2ccccc2)c(=O)c1C(=O)c1ccc(Cl)cc1 | 67.2%
45 | Cc1[nH]n(-c2ccccc2)c(=O)c1C(=O)c1ccccc1 | 1.23%
46 | COC(=O)CCSc1cc(NCCOC(C)=O)c([N+](=O)[O-])c2nonc12 | 27.1%
47 | CCCSc1cc(NCCOC(C)=O)c([N+](=O)[O-])c2nonc12 | 14.4%
48 | O=c1cc(CO)oc(C(Nc2ccccn2)c2cccc(F)c2)c1O (centres undefined) | -4.25%
49 | Cc1ccc(-n2ccnc2SCC(=O)c2c(N)n(C3CC3)c(=O)[nH]c2=O)cc1C | -3.24%
50 | CC(OC(=O)CCC(=O)c1cccs1)C(=O)Nc1ccccc1[N+](=O)[O-] (centres undefined) | -1.97%

Row | SMILES | inhibition
51 | COc1ccc(OCCCC(=O)OC(C)C(=O)Nc2ccc(NC(C)=O)cc2)cc1 (centres undefined) | -25.7%
52 | O=C(CC12CC3CC(CC(Br)(C3)C1)C2)Nc1cccc(S(=O)(=O)NC2=NCCC2)c1 | 7.59%
53 | CC(C)(C)NC(=S)N1CCn2cccc2C1c1cccnc1 (centres undefined) | -4.33%
54 | O=C(N/N=C/c1ccc2ncccc2c1)c1cccc([N+](=O)[O-])c1 | 10.3%
55 | CCCCNC(=O)CSc1nc2cc3c(cc2c(=O)n1Cc1ccco1)OCO3 | -13%
56 | COC(=O)COc1ccc(/C=C2/NC(=O)N(CC(=O)OC)C2=O)cc1 | 0.75%
57 | CCN1C(=O)/C(=C/c2ccc(N3CCCC3)cc2)NC1=S | -3.08%
58 | CN(CC(=O)Nc1c(Cl)cccc1Cl)C(=O)Cc1cccs1 | -16.5%
59 | O=C(Nc1cccc(-c2nc3ccccc3s2)c1)c1cc(=O)c2ccccc2o1 | 10.9%
60 | Cn1ncc([N+](=O)[O-])c1C(=O)Nc1cccc(Cl)c1 | -25.5%
61 | Cc1nc2c3ccccc3nc(NNC(=O)CCC(=O)N3CCC(C)CC3)n2n1 | -3.15%
62 | Cc1nonc1OCCN1CCN(c2ccc([N+](=O)[O-])cc2)CC1 | 9.04%
63 | Cc1ccc(S(=O)(=O)Nc2ccc(C(N)=O)cc2)cc1[N+](=O)[O-] | -1.5%
64 | CCOC(=O)c1ccc(NC(C)=O)c([N+](=O)[O-])c1 | -9.36%
65 | CCCNc1ccc(C(=O)OCC)cc1[N+](=O)[O-] | -11.2%
66 | O=C(/C=C/c1ccccc1)N/C(=C/c1ccccc1)C(=O)Nc1cccc(C(=O)O)c1 | -8.21%
67 | Nc1cc2c(cc1C(=O)c1ccc(Cl)cc1)OCCO2 | 4.52%
68 | O=C(COc1ccc(Cl)cc1Cl)N/N=C/c1cccnc1 | -6.12%
69 | CN(C)c1ccc(NC(=O)c2ccncc2)c2ccccc12 | -1.45%
70 | COc1cc(OC)cc(C(=O)Nc2ccc(N(C)C)c3ccccc23)c1 | 1.99%
71 | CCOC(=O)C1=C(C)Nc2nc(C)nn2C1c1ccc(C)cc1 (centres undefined) | 5.22%
72 | CCCCN(CCCC)Cc1ccc(C(=O)NNC(=O)Nc2ccc(F)cc2)o1 | 4.32%
73 | CC(=O)Nc1ccc(S(=O)(=O)N[C@@H](C)C(=O)N2CCN(C/C=C/c3ccccc3)CC2)cc1 | -13.2%
74 | Cc1ccc(S(=O)(=O)NC(CC(C)C)C(=O)N2CCCC2)cc1 (centres undefined) | -3.51%
75 | COc1ccc(-c2ccc(-c3nnn(CC(C)=O)n3)cc2)cc1 | 12.6%

Row | SMILES | inhibition
76 | COc1cccc(CN(C)C(=O)C(CCSC)NS(=O)(=O)c2ccc3c(c2)OCCO3)c1OC (centres undefined) | -2%
77 | CCCCn1cnc2c(oc3nc4c(cc32)CCCC4)c1=O | 5.81%
78 | Oc1ccc2ccccc2c1N=Nc1ccccc1F | -3.05%
79 | Oc1ccc2ccccc2c1/C=N/c1nccs1 | 0.82%
80 | CCOC(=O)c1sc(NC(=O)C(OC(C)=O)c2ccccc2)nc1C (centres undefined) | -4.59%
81 | COc1ccc(OC)c(C(O)C2CCCCN2)c1 (centres undefined) | 0.57%
82 | O=C(O)c1cc(C(F)(F)F)nc2c(C(F)(F)F)cccc12 | -3.33%
83 | Cc1sc2nc(-c3ccc(Br)cc3)oc(=O)c2c1C | 7.29%
84 | O=C1[C@@H]2Cc3c([nH]c4ccccc34)CN2C(=O)CN1CCCCCO | -3.43%
85 | c1ccc(Nc2ccccn2)nc1 | 4.45%
86 | c1ccc(Nc2ccccc2Nc2ccccn2)nc1 | -3.39%
87 | O=C(NC1CCS(=O)(=O)C1)/C(=C/c1ccco1)NC(=O)c1ccccc1 (centres undefined) | -0.22%
88 | CCC[C@H](N[C@@H](CCC)[C@H](O)c1ccccc1)[C@H](O)c1ccccc1 | -2.74%
89 | O=C(Nc1ccc(F)cc1)c1ccc(S(=O)(=O)NCC2CCCO2)cc1 (centres undefined) | 0.17%
90 | Cc1ccc(OCCNC(=O)CCNS(=O)(=O)c2ccc3ccccc3c2)cc1 | 1.14%
91 | Cc1nn(C)c(C)c1NC(=O)c1cc2nc(-c3ccco3)cc(C(F)(F)F)n2n1 | -8.4%
92 | O=C(Nc1cnn(Cc2ccccc2)c1)c1cc2nc(-c3ccco3)cc(C(F)(F)F)n2n1 | 1.16%
93 | COCCCN1C(=O)c2ccc(C(=O)NCCc3ccccc3)cc2C1=O | 0.01%
94 | O=[N+]([O-])c1ccc(C2CN=C(Nc3ccccc3)S2)cc1 (centres undefined) | 0.07%
95 | CC1CN=C(Nc2ccccc2)S1 (centres undefined) | 1.32%
96 | Cc1cc2c(OCC(O)CN3CCCCC3)cccc2[nH]1 (centres undefined) | -0.02%
97 | COc1cc(C(=O)ONC(=O)c2ccc(OC(F)F)cc2)cc(OC)c1OC | 0.02%
98 | O=C(NCc1ccc(Cl)cc1)C1CCCN(c2cnccn2)C1 (centres undefined) | 3.46%
99 | O=C(COc1ccc(S(=O)(=O)N2CCOCC2)cc1Cl)NCCN1CCOCC1 | 0.71%
